Among the data in PubChem BioAssay (Tox21) are max response and Potency values, retold here.

Molecules are shown by their SMILES. Inconclusive results are not listed. Values without a mark were called inactive. Activity calls are given as the source filed them. The call rests on the fitted dose curve; in most records, active means well fitted curve in the direction sought with a large enough effect in the repeat runs; inconclusive means weak or mixed curves; inactive means no such curve, though single readings can be large; an effect the other way counts as inactive or inconclusive.
On the % scale 0 is the no-effect control and ±100 the full control effect.

A short description of one test: qHTS RealTime-Glo MT Cell Viability Assay in HEK293 cells - 40 hour (AID 1224874). Further: nearly all actives have a fitted effect of over 50% in size. Further: potency means the concentration at half of the fitted maximal effect. The following applies: RealTime-Glo luminescence; max response: active compounds read low. In outline:
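Luminescence, which tracks viable cell number through reduction of the prosubstrate to a NanoLuc substrate, was read over continuous 37 C culture. Cells (600/well) were premixed with reagent and rested 5 h before 23 nL of compound in DMSO was pinned.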
Background: In qHTS, concentration-response curves come from the screen itself.
As to `CC(=O)Nc1ccc(C)cc1`, the max response was -5.67%.

`CCC1COC(=O)O1` (configuration not stated): the max response was -0.285%.

Take `C[CH2][Ge]([Cl])([CH2]C)[CH2]C`: the max response was 1.99%.

As to `Cc1cccc(Nc2ccncc2S(=O)(=O)NC(=O)NC(C)C)c1`, the max response was -1.39%.

Regarding `CCCCCN(CCCOC)C(=O)C(CCC(=O)O)NC(=O)c1ccc(Cl)c(Cl)c1` (configuration not stated), the max response was -0.0123%.

In the case of `NS(=O)(=O)c1ccccc1OC(F)(F)F`, the max response was 6.21%.

`CC(=O)OCCCc1ccccc1`: the max response was 4.03%.

Consider `CN[C@@H]1[C@@H](O)[C@@H](O[C@@H]2[C@H](O)[C@H](O[C@H]3OC(CN)=CC[C@H]3N)[C@@H](N)C[C@H]2N)OCC1(C)O` (some centres not stated), for which the max response is 1.03%.

Turning to `CCC(C)(C)C1CCC(=O)CC1`, the max response is 7.65%.

In the case of `Cc1ccccc1C`, the max response was 13.2%.

`NC(=O)NNC(N)=O`: the max response is 19.6%.

`CCCCCCCCCCCCCCCC(=O)NCCO`: the max response was -2.85%.

With `O=C(O)c1ccc(OCCN2CCCCC2)cc1`, the max response is 5.16%.

`C=CCOc1c(Br)cc(Br)cc1Br`: the max response is 2.02%.

Regarding `O=CN1CCOCC1`, the max response was 10.7%.

As for `CCCCCCCCOC(C)=O`, the max response is 7.81%.

With `CC(C)COC(=O)COc1ccc(Cl)cc1Cl`, the max response was 6.46%.

Take `CCCCC(C)C(=O)O` (configuration not stated): the max response is -5.74%.

Regarding `CCCCCCCCCCCCCCCCI`, the max response was -10.6%.

For the compound `COc1ccc(NS(=O)(=O)c2ccc(N)cc2)nn1`, the max response is 3.44%.

On to `O=c1[nH]c(=O)c2ccccc2o1`, for which the max response was 1.98%.

Turning to `CNCc1ccccc1`, the max response is -3.32%.

For `O=C(COCCOCCOCC(=O)Nc1c(I)cc(I)c(C(=O)O)c1I)Nc1c(I)cc(I)c(C(=O)O)c1I`, the max response is 3.14%.

On to `CCCCCCCCCCC`, for which the max response was -0.764%.

On to `C=CCOc1c(Br)cc(C(C)(C)c2cc(Br)c(OCC=C)c(Br)c2)cc1Br`, for which the max response was 14.4%.

Turning to `O=C(O)/C=C/c1ccccc1`, the max response is -8.08%.

Take `C[C@H](CCC(=O)NCC(=O)O)[C@H]1CC[C@H]2[C@@H]3[C@H](O)C[C@@H]4C[C@H](O)CC[C@]4(C)[C@H]3C[C@H](O)[C@]12C`: the Potency was 9.49 µM (active).

`CCCOC(=O)CCCCC(=O)OCCC`: the max response is -4.84%.

For `CN(C)CCOCCN(C)CCO`, the max response was -7.32%.

Consider `CC(C)SCc1ccco1`, for which the max response was 4.71%.

Consider `CCNC(=O)NCCCOc1cccc(CN2CCCCC2)c1`, for which the max response was -3.36%.

For the compound `COc1cc(C=O)ccc1OC(=O)C(C)C`, the max response is -2%.

Consider `O=C(Oc1ccccc1C(=O)O)c1ccccc1O`, for which the max response was 4.65%.

Consider `CCCCCCCCCCCCCCCCCCN(C)C`, for which the max response is 0.677%.

With `O=C(O)CCNC(=O)c1ccccc1`, the max response is -0.231%.

Turning to `CC(=O)Nc1ncc([N+](=O)[O-])s1`, the max response was 0.8%.

As to `COc1cccc2sc(N)nc12`, the max response was -6.71%.

A short description of another test: A CellTox Green Cytotoxicity Assay to monitor cytotoxicity in HEK293 cells - 24 hour (AID 1224875). Further: nearly all actives have a fitted effect of over 45% in size. The following applies: CellTox Green fluorescence; series mostly up to 76.8 µM. In outline: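 Fluorescence from a DNA-binding dye excluded by viable cells was measured repeatedly in the same HEK293 wells (600 cells/well) during continuous compound exposure at 37 C. Each assay gives one read point: 0, 8, 16, 24, 32 or 40 h.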
Consider `CC(=O)Nc1ccc(C)cc1`, for which the Potency entry was “inactive”.

Turning to `CCC1COC(=O)O1` (configuration not stated), the Potency entry is “inactive”.

Regarding `C[CH2][Ge]([Cl])([CH2]C)[CH2]C`, the Potency entry is “inactive”.

Turning to `Cc1cccc(Nc2ccncc2S(=O)(=O)NC(=O)NC(C)C)c1`, the Potency entry is “inactive”.

As for `Oc1ccccc1Cc1ccccc1O`, the Potency entry is “inactive”.

Turning to `CCCCCN(CCCOC)C(=O)C(CCC(=O)O)NC(=O)c1ccc(Cl)c(Cl)c1` (configuration not stated), the Potency entry was “inactive”.

Turning to `NS(=O)(=O)c1ccccc1OC(F)(F)F`, the Potency entry is “inactive”.

On to `CN[C@@H]1[C@@H](O)[C@@H](O[C@@H]2[C@H](O)[C@H](O[C@H]3OC(CN)=CC[C@H]3N)[C@@H](N)C[C@H]2N)OCC1(C)O` (some centres not stated), for which the Potency entry was “inactive”.

Take `CCC(C)(C)C1CCC(=O)CC1`: the Potency result was “inactive”.

Turning to `Cc1ccccc1C`, the Potency entry is “inactive”.

Consider `NC(=O)NNC(N)=O`, for which the Potency entry was “inactive”.

For the compound `CCCCCCCCCCCCCCCC(=O)NCCO`, the Potency result is “inactive”.

Consider `O=C(O)c1ccc(OCCN2CCCCC2)cc1`, for which the Potency entry was “inactive”.

With `C=CCOc1c(Br)cc(Br)cc1Br`, the Potency result is “inactive”.

On to `O=CN1CCOCC1`, for which the Potency entry is “inactive”.

Regarding `CCCCCCCCOC(C)=O`, the Potency entry was “inactive”.

In the case of `CC(C)COC(=O)COc1ccc(Cl)cc1Cl`, the Potency result is “inactive”.

Consider `CCCCC(C)C(=O)O` (configuration not stated), for which the Potency entry is “inactive”.

In the case of `COc1ccc(NS(=O)(=O)c2ccc(N)cc2)nn1`, the Potency entry is “inactive”.

As for `O=c1[nH]c(=O)c2ccccc2o1`, the Potency result is “inactive”.

For the compound `CNCc1ccccc1`, the Potency result is “inactive”.

`C=CCOc1c(Br)cc(C(C)(C)c2cc(Br)c(OCC=C)c(Br)c2)cc1Br`: the Potency entry was “inactive”.

For `C[C@H](CCC(=O)NCC(=O)O)[C@H]1CC[C@H]2[C@@H]3[C@H](O)C[C@@H]4C[C@H](O)CC[C@]4(C)[C@H]3C[C@H](O)[C@]12C`, the Potency result is “inactive”.

`CCCOC(=O)CCCCC(=O)OCCC`: the Potency entry is “inactive”.

Turning to `CN(C)CCOCCN(C)CCO`, the Potency result was “inactive”.

For the compound `CC(C)SCc1ccco1`, the Potency entry was “inactive”.

Regarding `CCNC(=O)NCCCOc1cccc(CN2CCCCC2)c1`, the Potency result was “inactive”.

With `COc1cc(C=O)ccc1OC(=O)C(C)C`, the Potency result was “inactive”.

On to `O=C(O)CCNC(=O)c1ccccc1`, for which the Potency entry was “inactive”.

Turning to `CC(=O)Nc1ncc([N+](=O)[O-])s1`, the Potency entry is “inactive”.
